Assay results taken from PubChem BioAssay AID2060323 (National Center for Advancing Translational Sciences (NCATS), 2025).
Records with an inconclusive call do not appear. Active and inactive are the calls of the source. Calls come from the whole dose curve; as a rule, active = well fitted activation curve with a large enough effect; inconclusive = small, poorly fitted or top-dose-only effect; inactive = no such curve, though single readings can be large or run the other way.

The compounds below were run against Cellular tumor antigen p53 (Homo sapiens) (UniProt P04637) (assay: Confirmatory qHTS for small molecule compounds that upregulate eGFP-tagged delta133p53alpha (in C-terminal) cells.). Settings: delta133p53alpha-eGFP (C-terminal) reporter cells, GFP fluorescence upregulation; series mostly up to 57.5 µM; activation (upregulation): at the top concentration.
Sequence of Cellular tumor antigen p53 (Homo sapiens) (P04637 whole entry, looked up): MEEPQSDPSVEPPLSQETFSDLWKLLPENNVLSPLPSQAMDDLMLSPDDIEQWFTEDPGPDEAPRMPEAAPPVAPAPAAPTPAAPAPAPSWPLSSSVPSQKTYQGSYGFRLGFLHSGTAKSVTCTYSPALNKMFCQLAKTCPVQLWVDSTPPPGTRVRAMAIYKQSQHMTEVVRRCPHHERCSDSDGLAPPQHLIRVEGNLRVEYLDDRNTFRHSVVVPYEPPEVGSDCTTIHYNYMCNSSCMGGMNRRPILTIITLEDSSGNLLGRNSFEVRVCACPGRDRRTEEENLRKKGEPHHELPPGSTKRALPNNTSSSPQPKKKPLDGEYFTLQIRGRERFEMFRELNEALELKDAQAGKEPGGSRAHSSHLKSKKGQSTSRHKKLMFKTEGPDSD
Text: Assay Development and Screening Technology
National Center for Advancing Translational Sciences (NCATS),
National Institute of Health (NIH), Rockville, Maryland
Cellular senescence (CS) is one of the hallmarks of aging and age-related diseases. Senescent cells are characterized by an irreversible growth arrest, an increase in senescence-associated beta-galactosidase (SA-beta-gal) activity and p16INK4a expression, an activation of the DNA damage response pathways, and the emergence of a senescence-associated secretory phenotype (SASP).
Delta133p53alpha, a human/primate-specific p53 protein isoform, delays or inhibits the induction of CS and SASP in various types of human cells, including progeria-derived fibroblasts, primary normal astrocytes, and CD8+ T lymphocytes. Induction of delta133p53alpha with small molecule compounds may provide therapeutic opportunities for inhibition of senescence/SASP-associated pathologies in progeria syndromes, astrocyte-mediated neuroprotection in neurodegenerative diseases, and possibly prevention and treatment of a wider range of senescence- and aging-associated diseases.
Here we report the development and validation of a cell-based quantitative high throughput screening (qHTS) assay in 1,536-well format. This qHTS assay uses the NCI-H358 cell line with doxycycline-inducible expression of enhanced green fluorescent protein (eGFP)-tagged delta133p53alpha, which allows efficient and highly quantitative measurement of the protein levels.
PROTOCOL TABLE (as described by Inglese J, Shamu CE and Guy RK. 2007)
SEQUENCE No. (e.g., 1, 2, 3, etc.); […] (e.g., Cells, Incubation, Reagent, etc.); VALUE; DESCRIPTION.
1; Cells; 4uL; 800 doxycycline treated cells / well in doxycycline-free media, 1536-well black, clear-bottom low base Aurora microplates.
2; Compounds; 23 nL; Kalypsis pin tool (Wako) equipped with 1536-well pin heads, 5-azacytidine positive control.
3; Incubation; 24 hr; 37C, 5% CO2; 95% relative humidity.
4; Aspiration; 1x; BioTek EL406 washer dispenser (Agilent).
5; Fixing; 3.5% paraformaldehyde, BioTek EL406 washer dispenser (Agilent).
6; Washing; 1x PBS; BioTek EL406 washer dispenser (Agilent).
7; Nuclei staining; 1:1000 dilution of Hoechst 33342 (Thermofisher), BioTek EL406 washer dispenser (Agilent).
8; Incubation; 20 min; in the dark at room temperature.
9; Washing; 2x, 1x PBS (ThermoFisher), BioTek EL406 washer dispenser (Agilent).
10; Reagent; 10 uL; 1x PBS per well, sealed with clear adhesive tape.
11; Detection; Fluorescence, Acumen eX3 laser scanning cytometer (STP Labtech), GFP filters […].
NOTES (numbers refer to sequence numbers above).
1. NCI-H358 cells expressing eGFP-tagged delta133p53alpha were grown in T75 culture flasks and treated with doxycycline for 24h, at 10 ng/ml for eGFP-D133p53a cells (N-terminal cell) and 100 ng/ml for D133p53a-eGFP cells (C-terminal cells). Cells were trypsinized, counted using a Counted 3 Automated Cell Counter (Thermo Fisher), and diluted to a concentration of 200,000 cells/ml. A Multidrop Combi Reagent Dispenser (ThermoFisher) was used to dispense 800 cells/well in […] of doxycycline-free media, into 1536-well black/clear bottom low base plates (AuroraMicroplates).
2. After plating cells, 23 nl of compound library, DMSO vehicle control or positive control (5-azacytidine) were transferred by Pin Tool (Wako). The plate map layout was the same for each plate: (column 1) non-doxycycline treated cells + DMSO vehicle control; (column 2) doxycycline treated cells + DMSO vehicle control baseline; (column 3) doxycycline treated cells + positive control 57.5 uM final concentration 5-azacytidine; (column 4) doxycycline treated cells + serial dilution of 5-azacytidine, 16-point 1:2 titration spanning 1.8 nM to […] final concentration; (columns 5-48) doxycycline treated cells + titration of library compounds.
3. Cells were incubated at 37 °C, 5 % CO2, 95% RH with breathable metal lid for 24h.
4-10. […]

Compound	activation (upregulation)	Potency
O=C(c1cc(O)c(O)c([N+](=O)[O-])c1)c1ccccc1F	3.4% (inactive)	
Brc1c(Br)c(Br)c2[nH]cnc2c1Br		21.7 µM (active)
COC(=O)Nc1nc2ccc(C(=O)c3cccs3)cc2[nH]1	43.6% (inactive)	
CC1CN(S(=O)(=O)c2cccc3cnccc23)CCN1 (stereo not given)	0.467% (inactive)	
CCCCCCCCCCCCCCCCCCOC[C@H](COP(=O)([O-])OCC[N+](C)(C)C)OC	-18% (inactive)	
CC1c2cccc(O)c2C(O)=C2C(=O)C3(O)C(O)=C(C(N)=O)C(=O)C(N(C)C)C3C(O)C21 (stereo not given)		0.0061 µM (active)
CCN(CC)CCCC(C)Nc1c2ccc(Cl)cc2nc2ccc(OC)cc12 (stereo not given)		8.63 µM (active)
O=C1N(c2ccccc2)c2ccccc2C1(Cc1ccncc1)Cc1ccncc1	10.3% (inactive)	
Cc1ccc(S(=O)(=O)/C=C/C#N)cc1		21.7 µM (active)
N#Cc1cc([N+](=O)[O-])c2sc(C(N)=O)[n+]([O-])c2c1	3.58% (inactive)	
CNC(=O)[C@H]1O[C@@H](n2cnc3c(NCc4cccc(I)c4)ncnc32)[C@H](O)[C@@H]1O	-35.1% (inactive)	
Cn1cnc2c(NCc3ccccc3)nc(NCCO)nc21	3.46% (inactive)	
Cc1cc(O)c2c(c1)C(=O)c1cc(O)cc(O)c1C2=O		21.7 µM (active)
CC12C(=O)OC(=O)C1(C)C1CCC2O1 (stereo not given)		4.85 µM (active)
Cc1ccc(S(=O)(=O)N[C@@H](Cc2ccccc2)C(=O)CCl)cc1		15.3 µM (active)
CC(=O)N[C@@H](CS)C(=O)O	-5.47% (inactive)	
Cn1cc(C2=C(c3ccc(Cl)cc3Cl)C(=O)NC2=O)c2ccccc21		0.968 µM (active)
COc1cc2c(cc1OC)-c1cc(=Nc3c(C)cc(C)cc3C)n(C)c(=O)n1CC2	-16.1% (inactive)	
CC[n+]1c(/C=C/C=C2/N(C)c3ccccc3C2(C)C)sc2ccccc21		12.2 µM (active)
CCCC(=O)NCCc1c2n(c3ccc(OC)cc13)CCCc1ccccc1-2	10.5% (inactive)	

Compound	activation (upregulation)	Potency
COc1cc(/C=C(\C#N)C(=O)c2ccc(O)c(O)c2)cc(I)c1O		12.2 µM (active)
CN(C)S(=O)(=O)c1ccc2c(c1)/C(=C/c1cc3c([nH]1)CCCC3)C(=O)N2		0.769 µM (active)
Brc1c(Br)c(Br)c2n[nH]nc2c1Br	0.507% (inactive)	
COC(=O)[C@H]1[C@H]2C[C@@H]3c4[nH]c5cc(OC)ccc5c4CCN3C[C@H]2C[C@@H](OC(=O)c2cc(OC)c(OC)c(OC)c2)[C@@H]1OC		30.6 µM (active)
C=CCNc1ncnc2ccc(Br)cc12	-0.729% (inactive)	
CSc1ccccc1N1CCN(CCCCCC(=O)NC2CCCc3ccccc32)CC1 (stereo not given)	21.1% (inactive)	
Cn1c(=O)c2[nH]c(-c3ccccc3)nc2n(C)c1=O	18.6% (inactive)	
Nc1nc2ccc(Cl)cc2c2nc(-c3ccco3)nn12	29.5% (inactive)	
CC(C)(C)[C@]1(O)CCN2C[C@H]3c4ccccc4CCc4cccc(c43)[C@@H]2C1		inactive
Cc1cc(C)c(/C=C2\C(=O)Nc3ccccc32)[nH]1		7.69 µM (active)
O=C(O)c1cc2cc(F)ccc2[nH]1	3.59% (inactive)	
CCCCS(=N)(=O)CCC(N)C(=O)O (stereo not given)	0.0359% (inactive)	
O=[N+]([O-])c1ccc2c(c1)S(=O)(=O)C=C2		8.63 µM (active)
Nc1nc(Cl)nc2c1ncn2[C@@H]1O[C@H](COP(=O)(O)OP(=O)(O)OP(=O)(O)O)[C@@H](O)[C@H]1O	-17.8% (inactive)	
O=C1NCc2c1c1c3ccccc3[nH]c1c1[nH]c3ccccc3c21		27.3 µM (active)
NC[C@@H]1O[C@H](C23CC4CC(CC(C4)C2)C3)Cc2c1ccc(O)c2O		19.3 µM (active)
CCN1CCCC1CNC(=O)c1cc(S(=O)(=O)CC)c(N)cc1OC (stereo not given)	27.8% (inactive)	
CC(C)(CO)Cc1cc(C(C)(C)C)c(O)c(C(C)(C)C)c1	3% (inactive)	
N=S(=O)(O)Cc1noc2ccccc12	-6.26% (inactive)	
C#C[C@]1(O)CC[C@H]2[C@@H]3CCC4=Cc5oncc5CC4(C)[C@H]3CCC21C (stereo not given in full)	8.44% (inactive)	
